For some assays here: Potency and affinity values are given separately. The source made the active and inactive calls. Unless noted, how the calls were made is not given here.
Assays:
[1] = antimalarial activity against Dd2 strain (AID 2302;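 active means growth inhibition above 50% at the single 2 µM test dose, taken to imply half-maximal potency below 2 µM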;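 further: 0% = DMSO untreated growth and 100% = chloroquine plus artemisinin killed control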); settings: P. falciparum Dd2 in RBCs, LDH growth readout, 72 h; at 2 µM; hits give high values
[2] = HepG2 cytotoxicity, primary screen, cytotoxicity control for P. falciparum antimalarial project, cell-based, ATP luminescence (AID 2303;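 active means inhibition above 50%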;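 further: 0% = DMSO wells and 100% = digitonin-killed cells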); settings: HepG2 viability, 24-48 h, at 10 µM, hits give high values
[3] = biological target: L-lactate dehydrogenase (Plasmodium falciparum (isolate CDC / Honduras)) (UniProt Q27743); test: PfLDH activity inhibition – cell lysate, 3D7 strain, counter-screen for P. falciparum growth inhibition project (AID 2304);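 further: 0% = vehicle and 100% = reference inhibitor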; settings: P. falciparum 3D7 crude extract, LDH APAD/NBT absorbance; at 2 µM; hits give high values
[4] = inhibition of 3D7 malaria parasite growth – strain 3D7 (AID 2306);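 further: 0% = DMSO wells and 100% = chloroquine plus artemisinin control wells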; settings: P. falciparum 3D7 erythrocytic growth, LDH absorbance, 72 h; at 2 µM; hits give high values
[5] = biological target: Calcium-dependent protein kinase 1 (Plasmodium falciparum (isolate 3D7)) (UniProt P62344); test: PfCDPK1 kinase inhibitors, biochemical, TCAMS library (AID 1159585; cut-off not given, nearly all actives have IC50 up to about 0.98 µM;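 further: inhibitors leave more ATP so luminescence rises with inhibition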); settings: recombinant PfCDPK1, Kinase-Glo ATP depletion luminescence
[6] = biological target: Plasmodium falciparum protein kinase 6 (PK6, PF3D7_1337100) (UniProt Q8IDW1); test: PfPK6 kinase inhibitors, biochemical, TCAMS library (AID 1159586); settings: recombinant PfPK6, Kinase-Glo ATP depletion luminescence
[7] = biological target: Protein kinase 7 (PK7), Plasmodium falciparum 3D7 (PF3D7_0213400) (UniProt Q7YTF7); test: inhibition of Plasmodium PK7 catalytic activity – biochemical, TCAMS antimalarial set, Kinase-Glo luminescence (AID 1159587); settings: recombinant PfPK7, Kinase-Glo ATP depletion luminescence
[8] = biological target: Calcium-dependent protein kinase 4 (Plasmodium falciparum (isolate 3D7)) (UniProt Q8IBS5); test: PfCDPK4 kinase inhibitors, biochemical, TCAMS library (AID 1159588; cut-off not given, nearly all actives have IC50 up to about 0.91 µM); settings: recombinant PfCDPK4, Kinase-Glo ATP depletion luminescence
Chain of Calcium-dependent protein kinase 4 (Plasmodium falciparum (isolate 3D7)) (Q8IBS5 whole entry, looked up): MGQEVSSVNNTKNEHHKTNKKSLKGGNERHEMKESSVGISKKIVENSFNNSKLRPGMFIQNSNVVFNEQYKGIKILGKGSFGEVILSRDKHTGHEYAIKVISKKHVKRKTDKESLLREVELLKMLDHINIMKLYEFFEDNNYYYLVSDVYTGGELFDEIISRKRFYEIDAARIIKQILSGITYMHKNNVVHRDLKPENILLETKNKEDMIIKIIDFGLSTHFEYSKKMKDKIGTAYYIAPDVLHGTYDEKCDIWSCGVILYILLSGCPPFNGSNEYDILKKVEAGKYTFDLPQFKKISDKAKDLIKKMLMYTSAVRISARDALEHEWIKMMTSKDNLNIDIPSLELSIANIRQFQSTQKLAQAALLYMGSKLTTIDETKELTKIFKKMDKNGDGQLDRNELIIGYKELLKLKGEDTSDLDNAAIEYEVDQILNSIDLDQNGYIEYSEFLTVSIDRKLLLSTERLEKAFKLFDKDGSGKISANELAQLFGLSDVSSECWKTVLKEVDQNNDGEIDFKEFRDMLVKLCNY

Chain of Calcium-dependent protein kinase 1 (Plasmodium falciparum (isolate 3D7)) (P62344 whole entry, looked up): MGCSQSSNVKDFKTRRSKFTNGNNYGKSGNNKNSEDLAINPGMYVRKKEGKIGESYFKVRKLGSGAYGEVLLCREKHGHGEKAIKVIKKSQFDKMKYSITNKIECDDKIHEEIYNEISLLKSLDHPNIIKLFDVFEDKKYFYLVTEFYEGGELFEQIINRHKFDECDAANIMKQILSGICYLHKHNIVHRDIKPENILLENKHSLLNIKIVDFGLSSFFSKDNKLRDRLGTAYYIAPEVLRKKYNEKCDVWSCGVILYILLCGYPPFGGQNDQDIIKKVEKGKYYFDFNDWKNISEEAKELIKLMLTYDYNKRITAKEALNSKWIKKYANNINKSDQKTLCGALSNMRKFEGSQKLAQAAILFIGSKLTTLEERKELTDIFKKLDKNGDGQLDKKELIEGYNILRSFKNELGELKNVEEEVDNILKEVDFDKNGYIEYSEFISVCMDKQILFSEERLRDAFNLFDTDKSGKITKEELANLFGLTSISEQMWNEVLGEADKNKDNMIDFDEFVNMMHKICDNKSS
Chain of Plasmodium falciparum protein kinase 6 (PK6, PF3D7_1337100) (Q8IDW1 1-305): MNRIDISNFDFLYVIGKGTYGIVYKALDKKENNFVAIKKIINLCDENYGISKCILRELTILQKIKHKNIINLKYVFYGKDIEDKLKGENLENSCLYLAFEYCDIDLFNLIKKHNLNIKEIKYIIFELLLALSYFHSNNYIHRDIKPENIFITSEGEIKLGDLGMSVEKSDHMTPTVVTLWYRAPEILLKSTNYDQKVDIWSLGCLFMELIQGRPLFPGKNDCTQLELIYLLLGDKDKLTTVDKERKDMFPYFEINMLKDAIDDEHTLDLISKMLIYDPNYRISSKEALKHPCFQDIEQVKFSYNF
Chain of L-lactate dehydrogenase (Plasmodium falciparum (isolate CDC / Honduras)) (Q27743 whole entry, looked up): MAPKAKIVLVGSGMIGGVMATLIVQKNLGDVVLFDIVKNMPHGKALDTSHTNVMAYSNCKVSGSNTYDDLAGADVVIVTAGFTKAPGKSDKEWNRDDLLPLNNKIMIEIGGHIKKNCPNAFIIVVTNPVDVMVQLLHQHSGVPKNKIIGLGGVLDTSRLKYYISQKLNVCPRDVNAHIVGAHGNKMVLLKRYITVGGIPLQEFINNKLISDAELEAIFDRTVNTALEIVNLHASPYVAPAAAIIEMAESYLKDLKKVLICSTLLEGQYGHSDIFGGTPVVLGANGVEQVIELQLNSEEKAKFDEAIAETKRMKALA
Chain of Protein kinase 7 (PK7), Plasmodium falciparum 3D7 (PF3D7_0213400) (Q7YTF7 1-343): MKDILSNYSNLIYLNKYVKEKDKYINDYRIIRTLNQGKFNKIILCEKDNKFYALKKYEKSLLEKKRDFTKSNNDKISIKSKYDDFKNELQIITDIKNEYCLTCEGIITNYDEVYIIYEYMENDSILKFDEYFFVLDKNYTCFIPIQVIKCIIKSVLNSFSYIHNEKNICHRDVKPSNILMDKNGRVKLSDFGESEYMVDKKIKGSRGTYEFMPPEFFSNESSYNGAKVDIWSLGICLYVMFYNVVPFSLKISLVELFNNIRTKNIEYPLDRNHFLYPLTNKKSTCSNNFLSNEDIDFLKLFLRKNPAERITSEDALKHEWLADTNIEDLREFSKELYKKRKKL

CCCCCCN1CCC(NCc2ccc(CN(C)C)cc2)CC1
inactive: growth inhibition [1] 26% | inhibition [2] 18% | inhibition [3] 1% | outcome [5] | outcome [6] | outcome [7] | outcome [8]
active: growth inhibition [4] 92%

NC(=O)CCC(NC(=O)CNC(=O)Nc1cccc(C(F)(F)F)c1)C(=O)O (stereo not given)
active: growth inhibition [1] 93% | growth inhibition [4] 97%
inactive: inhibition [2] 1% | inhibition [3] 4% | outcome [5] | outcome [6] | outcome [7] | outcome [8]

O=C(NCC1CCN(Cc2cccc(C(F)(F)F)c2)C1)c1cc(-c2cccc(C(F)(F)F)c2)cs1 (stereo not given)
inactive: inhibition [2] 35% | inhibition [3] -2% | outcome [5] | outcome [6] | outcome [7] | outcome [8]
active: growth inhibition [1] 74% | growth inhibition [4] 100%

CCn1c(-c2cc(C)on2)nc2cnc(Oc3ccc(C(=O)N4CC(=O)N(C)C4C(C)(C)C)cc3)cc21 (stereo not given)
active: growth inhibition [1] 57% | growth inhibition [4] 81%
inactive: inhibition [2] 44% | inhibition [3] 4% | outcome [5] | outcome [6] | outcome [7] | outcome [8]

O=C(/C=C/c1ccc(Cl)c(Cl)c1)NCCCCCN1CCC(NC(=O)Nc2ccccc2F)CC1
active: growth inhibition [4] 95%
inactive: growth inhibition [1] 25% | inhibition [2] 14% | inhibition [3] -5% | outcome [5] | outcome [6] | outcome [7] | outcome [8]

CC(C)(CNCc1cc(Cl)cc(Cl)c1)c1nc(-c2ccc(Cl)c(O)c2)c(-c2ccnc(N)n2)[nH]1
inactive: growth inhibition [1] 2% | inhibition [3] -1% | outcome [5] | outcome [6] | outcome [7] | outcome [8]
active: inhibition [2] 54% | growth inhibition [4] 92%

CNC(=O)Cc1ccc(C(=O)Nc2cccc(-c3ccc(-c4nc5c(C)cccc5[nH]4)s3)c2)cc1
active: inhibition [2] 66% | growth inhibition [4] 91%
inactive: growth inhibition [1] 25% | inhibition [3] 0% | outcome [5] | outcome [6] | outcome [7] | outcome [8]

CCCc1cc(C(C)=O)ccc1OCCCON1C(N)=NC(N)=NC1(C)C
active: growth inhibition [1] 96% | inhibition [2] 61% | growth inhibition [4] 96%
inactive: inhibition [3] 4% | outcome [5] | outcome [6] | outcome [7] | outcome [8]

NC(=O)c1ccc(NCC(=O)Nc2cccc(-c3cccc(-c4nc5ccc(C(F)(F)F)cc5[nH]4)c3)c2)cc1
active: growth inhibition [4] 99%
inactive: growth inhibition [1] 41% | inhibition [2] 32% | inhibition [3] 1% | outcome [5] | outcome [6] | outcome [7] | outcome [8]

O=C(NC1CCN(Cc2ccc(F)cc2)CC1)c1ccc(-c2cccc(C(F)(F)F)c2)s1
active: inhibition [2] 88% | growth inhibition [4] 83%
inactive: growth inhibition [1] 11% | inhibition [3] 4% | outcome [5] | outcome [6] | outcome [7] | outcome [8]

O=C(Nc1cc(C(F)(F)F)cc(C(F)(F)F)c1)c1cc(C(F)(F)F)cc(C(F)(F)F)c1
active: growth inhibition [1] 86% | growth inhibition [4] 101%
inactive: inhibition [2] 21% | inhibition [3] 2% | outcome [5] | outcome [6] | outcome [7] | outcome [8]

Cc1nc(/N=C(\N)NC(=O)NC2CCCCC2)nc2ccccc12
inactive: inhibition [2] 21% | inhibition [3] -2% | outcome [5] | outcome [6] | outcome [7] | outcome [8]
active: growth inhibition [1] 99% | growth inhibition [4] 95%

CN(C(=O)Nc1ccc(C(F)(F)F)cc1)C1CCN(CCCCCNC(=O)/C=C/c2ccc(Cl)c(Cl)c2)CC1
inactive: growth inhibition [1] 38% | inhibition [3] -3% | outcome [5] | outcome [6] | outcome [7] | outcome [8]
active: inhibition [2] 57% | growth inhibition [4] 101%

CCCCN(Cc1cnccc1-c1ccc(Br)cc1)c1ccc(C(O)(C(F)(F)F)C(F)(F)F)cc1
inactive: growth inhibition [1] 45% | inhibition [2] 10% | inhibition [3] 6% | outcome [5] | outcome [6] | outcome [7] | outcome [8]
active: growth inhibition [4] 87%

COc1ccc(Oc2ccc(-c3c(C)[nH]c(C)cc3=O)cc2)cc1
inactive: inhibition [2] -12% | inhibition [3] -3% | outcome [5] | outcome [6] | outcome [7] | outcome [8]
active: growth inhibition [1] 88% | growth inhibition [4] 93%

OC(CNCc1ccccc1OCc1ccccc1)c1cccc(Br)c1 (stereo not given)
active: growth inhibition [1] 97% | growth inhibition [4] 100%
inactive: inhibition [2] -1% | inhibition [3] 0% | outcome [5] | outcome [6] | outcome [7] | outcome [8]

COc1cc(C=NNc2nc(Nc3ccccc3)nc(Nc3ccccc3)n2)ccc1OCc1ccccc1[N+](=O)[O-]
active: growth inhibition [4] 98%
inactive: growth inhibition [1] 18% | inhibition [2] 8% | inhibition [3] 3% | outcome [5] | outcome [6] | outcome [7] | outcome [8]

N=c1n(CCN2CCCC2)c2ccccc2n1CC(O)c1ccc(Cl)c(Cl)c1 (stereo not given)
inactive: growth inhibition [1] 6% | inhibition [2] 36% | inhibition [3] 5% | outcome [5] | outcome [6] | outcome [7] | outcome [8]
active: growth inhibition [4] 100%

CCCCNC[C@@H](O)[C@H](Cc1ccccc1)NC(=O)c1cc(NCC)cc(N2CCCCS2(=O)=O)c1
inactive: inhibition [2] 11% | inhibition [3] 2% | outcome [5] | outcome [6] | outcome [7] | outcome [8]
active: growth inhibition [1] 98% | growth inhibition [4] 99%

Cc1cccc2[nH]c(-c3ccc(-c4cccc(C(=O)N5CCCCC5C(C)O)c4)s3)nc12 (stereo not given)
active: growth inhibition [1] 53% | growth inhibition [4] 101%
inactive: inhibition [2] 27% | inhibition [3] -1% | outcome [5] | outcome [6] | outcome [7] | outcome [8]

COc1ccc(NC(=O)/C=C/c2ccccc2Cl)cc1OCCN1CCC(NCc2ccccc2)CC1
active: growth inhibition [1] 101% | growth inhibition [4] 106%
inactive: inhibition [2] 28% | inhibition [3] 7% | outcome [5] | outcome [6] | outcome [7] | outcome [8]

COc1ccc2nccc(NN=Cc3cccc(Cl)c3)c2c1
active: growth inhibition [1] 99% | growth inhibition [4] 100%
inactive: inhibition [2] 1% | inhibition [3] 3% | outcome [5] | outcome [6] | outcome [7] | outcome [8]

CN(Cc1cccc(O)c1)C1CCN(c2cc(NC(=O)c3ccc(F)cc3)ccn2)CC1
active: growth inhibition [4] 94%
inactive: growth inhibition [1] 9% | inhibition [2] 24% | inhibition [3] -2% | outcome [5] | outcome [6] | outcome [7] | outcome [8]

COc1cccc(C=NNc2cc(C)nc3c(OC)cccc23)c1
inactive: inhibition [2] 6% | inhibition [3] -6% | outcome [5] | outcome [6] | outcome [7] | outcome [8]
active: growth inhibition [1] 58% | growth inhibition [4] 99%

C[C@H]1[C@H](c2cccc(Cl)c2)OCC(C)(C)N1C(=O)CCN1CCCCC1
inactive: growth inhibition [1] 5% | inhibition [2] 2% | inhibition [3] -1% | outcome [5] | outcome [6] | outcome [7] | outcome [8]
active: growth inhibition [4] 88%

Cc1ccc(CNC(=O)c2cc3c(=O)n4cccc(C)c4nc3n(CCN3CCOCC3)c2=N)cc1
inactive: growth inhibition [1] 21% | inhibition [2] 31% | inhibition [3] -6% | outcome [5] | outcome [6] | outcome [7] | outcome [8]
active: growth inhibition [4] 97%

CN(CCCCNC(=O)c1ccc(-c2ccccc2)cc1)C1CCc2c(O)cccc2C1 (stereo not given)
inactive: growth inhibition [1] 21% | inhibition [2] 24% | inhibition [3] 0% | outcome [5] | outcome [6] | outcome [7] | outcome [8]
active: growth inhibition [4] 102%

O=C(C=Cc1ccc(Cl)c(Cl)c1)NCCCCCN1CCC(CCCNS(=O)(=O)c2ccc(Br)cc2)CC1
active: inhibition [2] 74% | growth inhibition [4] 93%
inactive: growth inhibition [1] 25% | inhibition [3] -5% | outcome [5] | outcome [6] | outcome [7] | outcome [8]

CCN(CC)CCOc1ccc(C(O)(C#CC(O)(c2ccccc2)c2ccc(OCCN(CC)CC)cc2)c2ccccc2)cc1 (stereo not given)
inactive: inhibition [3] 4% | outcome [5] | outcome [6] | outcome [7] | outcome [8]
active: growth inhibition [1] 99% | inhibition [2] 81% | growth inhibition [4] 99%

CC(NCC(O)Cn1c2ccccc2c2ccccc21)c1ccccc1 (stereo not given)
active: growth inhibition [1] 85% | growth inhibition [4] 96%
inactive: inhibition [2] 37% | inhibition [3] 9% | outcome [5] | outcome [6] | outcome [7] | outcome [8]

O=S(=O)(NCCN1CCCC1)c1ccc(-c2cccc(CNCCc3cccs3)c2)cc1
inactive: growth inhibition [1] 30% | inhibition [2] 41% | inhibition [3] -1% | outcome [5] | outcome [6] | outcome [7] | outcome [8]
active: growth inhibition [4] 95%

O=C1CCCC1Sc1nc2ccccc2c(=O)n1-c1ccc(Cl)c(Cl)c1 (stereo not given)
inactive: growth inhibition [1] 42% | inhibition [2] 10% | inhibition [3] 0% | outcome [5] | outcome [6] | outcome [7] | outcome [8]
active: growth inhibition [4] 97%

Cc1cccc2[nH]c(-c3ccc(-c4cccc(NC(=O)NCc5ccc(F)cc5)c4)cc3)nc12
inactive: inhibition [3] -1% | outcome [5] | outcome [6] | outcome [7] | outcome [8]
active: growth inhibition [1] 100% | inhibition [2] 82% | growth inhibition [4] 101%

Cc1cc(N2CCCN(C)CC2)nc(Nc2ccc(Cl)cc2)n1
inactive: growth inhibition [1] 11% | inhibition [2] 8% | inhibition [3] 1% | outcome [5] | outcome [6] | outcome [7] | outcome [8]
active: growth inhibition [4] 96%

COc1cc2nccc(Nc3ccc(OCc4ccc(NC(C)=O)cc4)cc3)c2cc1OC
active: growth inhibition [1] 95% | growth inhibition [4] 101%
inactive: inhibition [2] 24% | inhibition [3] 3% | outcome [5] | outcome [6] | outcome [7] | outcome [8]

Nc1ccc2c(N)c3ccccc3nc2c1
inactive: inhibition [2] 20% | inhibition [3] -2% | outcome [5] | outcome [6] | outcome [7] | outcome [8]
active: growth inhibition [1] 74% | growth inhibition [4] 93%

O=C(O)c1cc(C(F)(F)F)co1
active: growth inhibition [4] 96%
inactive: growth inhibition [1] 19% | inhibition [2] -4% | inhibition [3] 1% | outcome [5] | outcome [6] | outcome [7] | outcome [8]

Cc1cc(Br)cnc1CCCCNc1cc(=O)c2ccccc2[nH]1
active: growth inhibition [1] 64% | growth inhibition [4] 91%
inactive: inhibition [2] -1% | inhibition [3] -1% | outcome [5] | outcome [6] | outcome [7] | outcome [8]

Cc1nc2nc(N)nc(N)c2c(C)c1Cc1cccc(C#N)c1
active: inhibition [2] 64% | growth inhibition [4] 97%
inactive: growth inhibition [1] 1% | inhibition [3] 1% | outcome [5] | outcome [6] | outcome [7] | outcome [8]

COc1ccc(Nc2nccc(N3CCC(NC(=O)c4cc5ccccc5s4)C3)n2)cc1 (stereo not given)
active: growth inhibition [1] 86% | growth inhibition [4] 99%
inactive: inhibition [2] 1% | inhibition [3] 4% | outcome [5] | outcome [6] | outcome [7] | outcome [8]

— PubChem BioAssay
